From PubChem BioAssay (NCI)
About 83,000 compounds went through this panel and 20% of them were active in at least one assay; those are over-represented in the sample as a whole.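 Cells were grown in 96-well plates and exposed to the test compound at a single concentration for 48 hours; results are reported as percent growth, with values below 10 considered active.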 Calls of active or inactive are those of the source.

Key:
Assay in all cases: NCI-60 one-dose screen, 48 h (100 = growth as untreated, 0 = no growth, -100 = all killed)
Conditions in all cases: 10 µM unless noted
[1] = test system: SK-MEL-2 melanoma
[2] = test system: EKVX NSCLC
[3] = test system: SN12C renal
[4] = test system: UO-31 renal
[5] = test system: TK-10 renal
[6] = test system: ACHN renal
[7] = test system: CAKI-1 renal
[8] = test system: CCRF-CEM leukemia
[9] = test system: MOLT-4 leukemia
[10] = test system: RPMI-8226 leukemia
[11] = test system: OVCAR-8 ovarian
[12] = test system: OVCAR-5 ovarian
[13] = test system: OVCAR-4 ovarian
[14] = test system: SK-OV-3 ovarian
[15] = test system: IGROV1 ovarian
[16] = test system: OVCAR-3 ovarian
[17] = test system: HS 578T breast
[18] = test system: NCI/ADR-RES ovarian
[19] = test system: A498 renal
[20] = test system: SR leukemia

Measured: growth

CN(C)C1CCC(NC2=CC(=O)C=CC2=O)CC1 (centres undefined)
inactive: [1] 107% | [2] 111% | [3] 115% | [4] 92.3% | [5] 113% | [6] 99.2% | [7] 100% | [8] 107% | [9] 102% | [10] 111% | [11] 113% | [12] 118% | [13] 111% | [14] 119% | [15] 105% | [16] 116% | [17] 108% | [18] 111%

CC(=O)/C=C/c1cc2cc(Cl)ccc2[nH]c1=O
active: [20] 5.65%
inactive: [1] 87.9% | [2] 89.3% | [3] 77% | [4] 77.5% | [5] 95.5% | [6] 92% | [7] 87% | [19] 90.2% | [9] 87.1% | [10] 54.5% | [11] 92.2% | [12] 95.3% | [13] 90.5% | [16] 84.7% | [17] 89.7%

Cc1oc2nc[nH]c(=O)c2c1C(=O)/C=C/c1ccc(Cl)cc1Cl
inactive: [1] 91.3% | [2] 117% | [3] 67% | [4] 67.6% | [5] 123% | [6] 66.4% | [7] 46.1% | [19] 94.3% | [9] 86.8% | [20] 33% | [10] 28.4% | [11] 45.4% | [12] 134% | [13] 68.6% | [16] 48.6% | [17] 102% | [18] 43%

COc1cc(-c2csc(NC(=O)Nc3ccc(Cl)cc3Cl)n2)cc(OC)c1OC
inactive: [1] 62.7% | [2] 46.6% | [3] 59.5% | [4] 34.6% | [5] 54.6% | [6] 30.3% | [7] 37.8% | [19] 34.8% | [8] 33.3% | [9] 33.4% | [11] 45.4% | [12] 75.8% | [13] 55.5% | [14] 55.5% | [15] 51.7% | [16] 20.5% | [17] 34.5%
active: [18] 9.75%

CCN1C(=O)/C(=c2\sc3n(c2=O)C2C(NN=3)N(CC)C(=S)N2CC)c2ccccc21 (centres undefined)
inactive: [1] 102% | [2] 96.9% | [3] 99.4% | [4] 81.2% | [5] 133% | [6] 100% | [7] 76% | [19] 91.5% | [9] 103% | [20] 91.8% | [10] 105% | [11] 100% | [12] 107% | [13] 88.7% | [15] 100% | [16] 103% | [17] 99.8% | [18] 103%

COc1ccc(OC)c(/C=C2\Oc3cc(OCCN4CCCC4)ccc3C2=O)c1
inactive: [1] 106% | [2] 95.2% | [3] 92.8% | [4] 74.1% | [5] 110% | [6] 92.7% | [7] 79.7% | [19] 78.2% | [9] 87.5% | [20] 56.6% | [10] 93.5% | [11] 92% | [12] 94.5% | [13] 98.5% | [15] 95.8% | [16] 101% | [17] 86.4% | [18] 86.4%

CCN(Cc1ccc(CN(CC)C(=O)C(Cl)(Cl)Cl)cc1)C(=O)C(Cl)(Cl)Cl
inactive: [1] 89% | [2] 68.3% | [3] 97.8% | [4] 78.7% | [5] 96.1% | [6] 91.1% | [7] 72% | [19] 82.6% | [9] 29.9% | [20] 32.8% | [10] 32.5% | [11] 89.6% | [12] 101% | [13] 74.7% | [14] 91.2% | [15] 94.9% | [16] 74.4% | [17] 89.7% | [18] 86.6%

COc1cc(C2C3=C(COC3=O)Nc3c2ccc2c3CCCC2)cc2c1OCO2 (centres undefined)
active: [19] 8.51% | [14] -8.93% | [16] -53.1% | [18] 3.82%
inactive: [1] 18.6% | [2] 47.9% | [3] 28% | [4] 47.7% | [5] 65.9% | [6] 29.2% | [7] 33.2% | [8] 14.6% | [9] 18.3% | [11] 15.9% | [12] 42.8% | [13] 38% | [15] 44.7% | [17] 81.8%

COc1cc(-c2csc(NC(=O)c3cc(C(F)(F)F)cc(C(F)(F)F)c3)n2)cc(OC)c1OC
inactive: [1] 21.5% | [3] 25.3% | [4] 21.3% | [5] 33% | [6] 36.1% | [7] 43.2% | [8] 29.3% | [9] 20.5% | [20] 40.4% | [10] 14.1% | [11] 25.5% | [12] 60.1% | [13] 23.4% | [14] 35.4% | [15] 46% | [16] 10.6% | [17] 35.1%
active: [2] 9.17%

C=CC(=O)N[C@H](/C=C/C(=O)OCC)Cc1ccc(-c2cc(Cl)cc(Cl)c2)cc1
inactive: [1] 90.4% | [2] 91% | [3] 88.6% | [4] 56.7% | [5] 89.1% | [6] 90.1% | [7] 79.4% | [8] 79.3% | [9] 74.3% | [10] 73.8% | [11] 76.6% | [12] 95.5% | [13] 83.6% | [14] 94.6% | [15] 93% | [16] 89.5% | [17] 94.8% | [18] 81.8%

CC(Cc1nnc(SCC(=O)Nc2ccc(I)cc2)n1N)c1ccccc1 (centres undefined)
active: [15] 8.44%
inactive: [1] 69.8% | [2] 82.5% | [3] 98.4% | [4] 74.1% | [5] 89.9% | [6] 86.5% | [7] 104% | [19] 99.9% | [9] 93.4% | [10] 59.8% | [11] 95.9% | [12] 84.4% | [16] 111% | [17] 119% | [18] 96%

COc1ccc(NC(=O)/N=c2\oc3c(OC)cccc3cc2-c2cc3ccccc3[nH]2)cc1
inactive: [1] 75.9% | [2] 72.3% | [3] 78.1% | [4] 90.4% | [5] 42% | [6] 34.9% | [7] 49% | [19] 75% | [9] 112% | [20] 107% | [10] 173% | [11] 49.1% | [12] 88.3% | [13] 69.8% | [15] 50% | [16] 64.4% | [18] 57.7%
active: [17] 7.84%

C#CCN1C(=O)/C(=c2\sc3n(c2=O)NC2C(N=3)N(CC)C(=O)N2CC)c2ccccc21 (centres undefined)
inactive: [1] 91.3% | [2] 69.7% | [3] 71% | [4] 47.9% | [5] 96.5% | [6] 54.4% | [7] 30.1% | [19] 36.8% | [9] 68.5% | [20] 15.5% | [11] 66.9% | [12] 73.8% | [13] 51.9% | [16] 23.1% | [17] 56.6% | [18] 41.7%

Nc1nc(N)c2nc(CNc3ccc(C(=O)CC(CCC(=O)O)C(=O)O)cc3)cnc2n1 (centres undefined)
active: [1] -6.72% | [4] 8.63% | [7] -3.87% | [15] -58.5%
inactive: [2] 42.8% | [3] 30.9% | [5] 74.7% | [6] 27.2% | [8] 17.8% | [9] 33% | [20] 28.6% | [11] 14.8% | [12] 53.1% | [14] 52% | [16] 49.8% | [17] 82.4% | [18] 25.6%

Cc1cc(C(=O)O)c(N)c(C)n1
inactive: [1] 119% | [2] 95.4% | [3] 106% | [4] 83.4% | [5] 101% | [6] 109% | [7] 92.3% | [19] 101% | [8] 107% | [9] 101% | [11] 112% | [12] 111% | [13] 102% | [16] 110% | [17] 101% | [18] 108%

CCOC(=O)c1cc(/C(=N\O)c2cc(OC)c(OC)c(OC)c2)n2cc(C)cc(C)c12
inactive: [2] 37.7% | [3] 30.3% | [4] 48.7% | [5] 26.7% | [6] 10.5% | [7] 37.1% | [11] 41.8% | [12] 64.3% | [13] 20.7% | [14] 37.8% | [15] 57.5% | [17] 11.4% | [18] 22.6%
active: [1] 2.79% | [19] -6.21% | [8] 9.43% | [9] 9.33% | [16] -8.99%
